MITF primary: human MITF inhibition, primary screen. O75030. AlphaScreen MITF homodimerization, bead proximity signal. inhibition, % at 2.6 µM. 0.91% of 650,000 active; in the data active means inhibition above about 50%;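 further: 0% = vehicle wells with protein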
TEAD-YAP inh: TEAD-YAP interaction inhibition | HEK-TIYL cells, TEAD-Gal4/YAP UAS-luciferase luminescence | inhibition, % at 9.12 µM | 1.4% of 640,000 active; in the data active means inhibition above about 32%;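 further: 0% = median of test compound wells and 100% = reference inhibitor wells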
FBW7 act: human FBW7 E3 ligase activation, primary screen; 0.13% of 650,000 active; Q969H0; normalized activity (activation), % at 26.1 µM; AlphaScreen FBW7–phospho-cyclin E peptide binding, activator screen; in the data active means normalized activity above about 1.9%;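 further: purified mutant Fbw7 with reduced substrate affinity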
Target sequence (Q969H0 whole entry, looked up): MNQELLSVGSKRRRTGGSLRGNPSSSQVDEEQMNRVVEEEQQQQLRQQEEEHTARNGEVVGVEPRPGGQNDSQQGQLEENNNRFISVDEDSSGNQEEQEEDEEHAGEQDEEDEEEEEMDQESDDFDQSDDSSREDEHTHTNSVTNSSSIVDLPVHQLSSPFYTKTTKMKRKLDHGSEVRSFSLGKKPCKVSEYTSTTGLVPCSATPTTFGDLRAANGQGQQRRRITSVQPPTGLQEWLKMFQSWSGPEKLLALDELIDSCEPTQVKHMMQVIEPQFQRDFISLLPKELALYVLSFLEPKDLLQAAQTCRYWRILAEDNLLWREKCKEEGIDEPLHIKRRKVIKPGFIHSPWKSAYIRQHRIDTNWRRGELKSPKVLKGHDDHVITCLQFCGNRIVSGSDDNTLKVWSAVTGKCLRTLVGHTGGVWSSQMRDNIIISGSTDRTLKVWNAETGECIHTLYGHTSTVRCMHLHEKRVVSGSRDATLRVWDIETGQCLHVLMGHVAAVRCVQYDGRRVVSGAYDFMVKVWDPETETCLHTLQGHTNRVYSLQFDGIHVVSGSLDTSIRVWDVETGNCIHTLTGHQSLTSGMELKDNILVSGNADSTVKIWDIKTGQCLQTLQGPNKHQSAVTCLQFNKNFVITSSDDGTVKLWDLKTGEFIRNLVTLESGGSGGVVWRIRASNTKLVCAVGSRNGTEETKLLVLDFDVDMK
GPR151 ag: activates the human receptor GPR151. 1% of 650,000 active. Q8TDV0. PathHunter beta-arrestin GPR151 cells, luminescence. activation, % at 11.2 µM; in the data active means activation above about 4.9%;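 further: 0% = median of compound wells and 100% = cells with positive control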
GPR151 conf act: confirmation of human GPR151 activators | shares compounds with GPR151 ag | GPR151 PathHunter beta-arrestin cells, luminescence, 90 min; % of EA-reagent control over plate median | activation, % at 11.2 µM | 6,700 tested, under 10 active;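 active means mean percent activation across replicates above the confirmation screen cutoff of 4.91%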
GPR119 ag: activates human GPR119 in a GPR151 counter-screen. shares compounds with GPR151 ag. GPR119 PathHunter beta-arrestin cells, luminescence, 90 min; 0 = compound-well median, 100 = enzyme-acceptor control. activation, % at 11.2 µM. 0.3% of 6,700 active. AID 1508611;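 active means mean percent activation in the counterscreen above 29.09%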;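 further: counterscreen on off-target GPR119 to flag nonselective hits from the GPR151 activator screen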
An asterisk follows results filed as active. Sampled rows, rich in hits. Any-hit rate of the full collection: about 3.5%.

COC(=O)c1ccc(-c2c(Nc3ccccc3C)oc3c2c(=O)n(C)c(=O)n3C)cc1 was read as MITF primary -6, TEAD-YAP inh -8, FBW7 act 0 and GPR151 ag -1.
`Cc1cc([N+](=O)[O-])ccc1NC(=O)Cc1ccc(F)cc1` gave MITF primary -7, TEAD-YAP inh 8, FBW7 act 0 and GPR151 ag 0.
COC(=O)c1ccc(CN(c2ccccn2)S(=O)(=O)c2ccccc2)cc1 was read as MITF primary 28, TEAD-YAP inh 13, FBW7 act 0, GPR151 ag 7.3*, GPR151 conf act 0 and GPR119 ag 4.
For CCC(C)NC(=O)C1C2C(=O)N(Cc3ccccc3)CC23C=CC1(C)O3 (centres undefined) the results were MITF primary 9, TEAD-YAP inh 8, FBW7 act 0, GPR151 ag 8.7*, GPR151 conf act 0 and GPR119 ag -8.
`CN1C(=O)/C(=C/c2ccccc2OS(C)(=O)=O)SC1=S` gave MITF primary 16, TEAD-YAP inh 9, FBW7 act 0, GPR151 ag 5.7*, GPR151 conf act 0 and GPR119 ag -11.
For O=C(Nc1ccc(O)c(-c2nc3ccccc3s2)c1)C1CC1 the results were MITF primary 14, TEAD-YAP inh 4, FBW7 act 0 and GPR151 ag 3.
For O=C(NCCCCc1ccccc1)c1cc([N+](=O)[O-])cc([N+](=O)[O-])c1 the results were MITF primary 17, TEAD-YAP inh 8, FBW7 act 0, GPR151 ag 11*, GPR151 conf act 1 and GPR119 ag 11.
O=C(NC(=S)Nc1ncccc1O)c1ccccc1Br was read as MITF primary -4, TEAD-YAP inh -85, FBW7 act 0, GPR151 ag 7.6*, GPR151 conf act 0 and GPR119 ag -8.
CCN(CC)CCNC(=O)Cn1c(C)nc2ccccc21 was read as MITF primary 13, TEAD-YAP inh -6, FBW7 act 0 and GPR151 ag 1.
For COc1ccccc1OCCn1cc(/C=C(\C#N)C(=O)NC2CC2)c2ccccc21 the results were MITF primary 5, TEAD-YAP inh 13, FBW7 act 0, GPR151 ag 5.6*, GPR151 conf act 0 and GPR119 ag -7.
CSc1nc(N)nc(SC(C(=O)O)c2ccccc2)c1C#N (centres undefined) was read as MITF primary -6, TEAD-YAP inh 7, FBW7 act 0, GPR151 ag 8.6*, GPR151 conf act 0 and GPR119 ag 13.
CCOc1ccc(/C=C2\SC(=S)N(CC(=O)Nc3ccc(O)cc3)C2=O)cc1 was read as MITF primary 2, TEAD-YAP inh 0, FBW7 act 0, GPR151 ag 5.7*, GPR151 conf act 2 and GPR119 ag 6.
For Cc1ccc(NC(=O)C2(S(=O)(=O)c3ccc(Cl)cc3)CC2)cc1 the results were MITF primary -7, TEAD-YAP inh 1, FBW7 act 0 and GPR151 ag 1.
Screening CN1CCN(c2cc(-c3cn[nH]c3)ccc2NC(=O)Cc2cccc(Cl)c2)CC1 returned MITF primary 14, TEAD-YAP inh -6, FBW7 act 0, GPR151 ag 5.2*, GPR151 conf act 6.6* and GPR119 ag 54*.
For Cc1ccc(CN=Cc2c(NCc3ccc(C)cc3)nc3ccccn3c2=O)cc1 the results were MITF primary 1, TEAD-YAP inh -16, FBW7 act 0, GPR151 ag 5.3*, GPR151 conf act 0 and GPR119 ag -1.
`COc1ccc(CN2CCN(C(=O)c3ccccc3OC)CC2)cc1OCc1ccccc1` gave MITF primary 41, TEAD-YAP inh 2, FBW7 act 0 and GPR151 ag -2.
Screening COc1ccc(-n2cc(-c3ccccc3)c3c(NCc4ccccc4OC)ncnc32)cc1 returned MITF primary 3, TEAD-YAP inh -19, FBW7 act 0 and GPR151 ag 2.
Nc1nc(NCCOc2ccccc2)cc(Nc2ccccc2)n1 was read as MITF primary 2, TEAD-YAP inh -13, FBW7 act 0 and GPR151 ag 1.
For Cc1ccc(S(=O)(=O)Nc2ccc(SC#N)cc2)cc1 the results were MITF primary 13, TEAD-YAP inh 9, FBW7 act 0 and GPR151 ag 0.
Cc1cccc(-n2cc(-c3ccccc3)nc2SCC(=O)Nc2ccc(Cl)cc2)c1 was read as MITF primary 11, TEAD-YAP inh -8, FBW7 act 0, GPR151 ag 6.3*, GPR151 conf act 0 and GPR119 ag 2.
`Clc1cc2nc(-c3ccco3)c(-c3ccco3)nc2cc1Cl` gave MITF primary 21, TEAD-YAP inh -3, FBW7 act 0 and GPR151 ag -1.
Cc1nccn1CCNC(=O)c1ccc(F)c(F)c1 was read as MITF primary -5, TEAD-YAP inh 8, FBW7 act 0, GPR151 ag 9.9*, GPR151 conf act 0 and GPR119 ag -9.
For Cc1n[nH]c(=S)n1/N=C/c1ccc(F)cc1 the results were MITF primary 3, TEAD-YAP inh 10, FBW7 act 0, GPR151 ag 5.4*, GPR151 conf act -2 and GPR119 ag -15.
For O=C(Nc1ccc(F)cc1)C1CC(=O)N(CCc2ccccc2)C(=Nc2cccc(Cl)c2)S1 (centres undefined) the results were MITF primary -16, TEAD-YAP inh -20, FBW7 act -1 and GPR151 ag 2.
CC(=O)Nc1nnc(SCC(=O)Nc2cccc(Cl)c2C)s1 was read as MITF primary -1, TEAD-YAP inh 9, FBW7 act 0, GPR151 ag 8.7*, GPR151 conf act -1 and GPR119 ag -10.
For c1ccc(N2CCN(c3nnc(SCc4ccccn4)s3)CC2)cc1 the results were MITF primary -3, TEAD-YAP inh -40, FBW7 act 0, GPR151 ag 5.4*, GPR151 conf act -1 and GPR119 ag -9.
CC12CCC(C(=O)NCc3ccccn3)(CC1=O)C2(C)C (centres undefined) was read as MITF primary 5, TEAD-YAP inh 4, FBW7 act 0 and GPR151 ag 0.
`COc1ccccc1Oc1nnnn1-c1ccc(C(=O)O)cc1` gave MITF primary 8, TEAD-YAP inh -6, FBW7 act 0 and GPR151 ag -1.
For CCN(CC)c1ccc(C(=O)O)cc1 the results were MITF primary 4, TEAD-YAP inh -8, FBW7 act 0 and GPR151 ag 1.
`O=C1C(C=Nc2ccc(F)cc2)=C(O)c2ccccc21` gave MITF primary 4, TEAD-YAP inh 12, FBW7 act 0 and GPR151 ag -2.

Bioassay records from PubChem.
